Screening results from PubChem BioAssay.
Dicer inh: human Dicer pre-microRNA cleavage inhibition; Q9UPY3; z-score at 25 µM; AID 1347074; cat-ELCCA pre-miR-21 Dicer processing, chemiluminescence; stronger effect = higher value; hit rate 6% among 47,000; in the data active means z-score above about 3, passing the limit was not always enough;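 further: higher signal means more uncleaved substrate so more Dicer inhibition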
Hits are given with their value; n = inactive. This is one part of a sample in which hits are shown more often than they occur.

SMILES	Dicer inh
N#Cc1nnn(-c2cc(C(F)(F)F)cc(C(F)(F)F)c2)c1N	n
NN(CCO)C(=S)Nc1cc(Cl)ccc1Cl	n
CC1c2ccsc2CCN1S(C)(=O)=O (stereo not drawn)	n
O=c1[nH]c2ccccc2c2ccccc12	n
Fc1ccc2[nH]c(CN3CCN(c4ccccn4)CC3)cc2c1	n
O=C1c2ccccc2C(=O)N1CN(Cc1ccc2c(c1)OCO2)CN1C(=O)c2ccccc2C1=O	n
Cc1ccc(C)c(C(=O)CC2(O)C(=O)Nc3ccc(Cl)cc32)c1 (stereo not drawn)	n
O=C(c1ccc(F)cc1)c1sc(Nc2ccccc2)nc1-c1ccccc1	n
N#CC(Nc1cc(Cl)cc(Cl)c1)c1ccccc1 (stereo not drawn)	n
CCOC(=O)CN(C(=O)COc1nc(-c2ccccc2)cc(C)c1C#N)c1ccccc1C	3.5
CC1NC2(C(=O)N(CC(=O)Nc3ccccc3)c3ccccc32)C2C(=O)N(c3ccccc3)C(=O)C12 (stereo not drawn)	n
CCOc1cccc(C(Nc2ccccn2)c2ccc3ccc(C)nc3c2O)c1 (stereo not drawn)	n
CCCC(=O)N(c1ccc2oc(=O)sc2c1)S(=O)(=O)c1ccc(OCC)cc1	n
CCC(Nc1nc(-c2ccccc2)nc2ccccc12)C(=O)O (stereo not drawn)	n
O=C(Cn1c(-c2cncs2)nc2ccccc21)Nc1ccc2c(c1)OCCO2	4.22
CNC(=O)NNC(=O)c1ccc(C(C)(C)C)cc1	n
Cc1nc2c(=O)n(-c3ccccc3C(F)(F)F)nc(C)c2s1	n
CCn1cc(C(=O)O)c(=O)c2cc(F)c(N3CCN(S(=O)(=O)c4ccc(Cl)cc4)CC3)cc21	3.54
O=c1oc(-c2ccc(Br)cc2)nc2scc(-c3cccs3)c12	n
CC1(C)SC(c2ccc(F)cc2)N[C@H]1C(=O)O (stereo partly drawn)	n
Cc1ccc(C(=O)NNc2ncnc3cc(C(C)(C)C)sc23)cc1	n
CCCS(=O)(=O)N1CCN(Cc2ccco2)CC1	n
Cn1c(Cc2ccccc2)nc2c(c1=O)C1(CCCCC1)Cc1ccccc1-2	n
CCN1C(=O)C2(/C(=C(/O)c3ccc(OC)cc3)C(=O)C(=O)N2CCCN(C)C)c2ccccc21 (stereo not drawn)	3.26
COC(=O)c1sccc1Oc1ccc(C(F)(F)F)cc1NC(=O)c1cnn(-c2ccccc2)c1C(F)(F)F	n
SMILES	Dicer inh
CC1=CC(C)(C)N(C(=O)Nc2ccccc2)c2c(C)cc(C)cc21	n
Cc1c(S(=O)(=O)Nc2ccc3c(c2)OCCO3)sc2ccc(Cl)cc12	n
O=C(O)/C=C/C(=O)Nc1ccc(C2CCCCC2)cc1	n
Cc1onc(-c2c(Cl)cccc2Cl)c1/C=N/OC(=O)Nc1c(Cl)cccc1Cl	n
Cc1ccccc1Nc1cccc2nonc12	n
Cc1cc(C)c(Nc2nc3cc(Br)cc(C)c3s2)c(C)c1	3.77
CN(CCOC(=O)Nc1cc(Cl)cc(Cl)c1)c1cc(C(F)(F)F)nc2ccccc12	n
O=[N+]([O-])c1ccc(OCc2ccccc2)cc1/C=C\N1CCCC1	3.01
CSC(N)=Nc1c(Cl)cccc1Cl	n
COc1ccc(C2C(C(=O)OC3CCCC3)=C(C)NC3=C2C(=O)CC(C)(C)C3)cc1OC (stereo not drawn)	n
CCn1c(SC)nc2c(c1=O)C1(CCCC1)Cc1ccccc1-2	n
O=C(O)c1cc(-c2ccccn2)nc2ccccc12	n
COc1ccc2nc(C)cc(Nc3ccc(Cl)cc3)c2c1	3.1
CC(=O)Nc1cccc(F)c1/C(N)=N/OC(C)=O	n
Cc1ccccc1OCCN(C#N)c1nc(N(C)C)nc(N(C)C)n1	n
CNC(=S)NNC(=O)c1csc(C)n1	n
O=C(/C=C/c1cccs1)NC(=S)N1CCCCC1	n
CCOC(=O)c1csc2ncc(C#N)c(=O)n12	n
CSc1nnc(Nc2ccc(Cl)cc2Cl)s1	3.9
O=C(ON(Cc1c(F)cccc1Cl)Cc1c(F)cccc1Cl)C1CC1	n
COc1ccc(-c2cc(=S)ss2)cc1	n
Cc1ccc2occ(C3Nc4ccccc4NC4=C3C(=O)CC(c3ccccc3Cl)C4)c(=O)c2c1 (stereo not drawn)	n
COc1ccncc1C(=O)Nc1ccc(F)cc1F	n
CCOC(=O)NC(=O)c1cn(Nc2ccc(F)cc2F)c(=O)[nH]c1=O	n
Cc1cc(C)c(C)c(C(=O)/C=C/C(=O)O)c1C	n
SMILES	Dicer inh
CCOC(=O)c1c[nH]c2c(-c3ccccc3)c(C(F)(F)F)sc2c1=O	n
CS(=O)c1noc(-c2ccc(Cl)cc2)c1C#N (stereo not drawn)	n
O=C1NC(=O)C2C1ON(c1ccccc1)C2c1cccs1 (stereo not drawn)	n
CCCCSC1=C(C#N)C(=O)NC(c2ccc(O)c(OC)c2)S1 (stereo not drawn)	3.11
CCOc1ccc(/C(O)=C2\C(=O)C(=O)N(c3nnc(C)s3)C2c2ccc(OC)c(OC)c2)cc1 (stereo not drawn)	n
CCCCC(=O)N(c1ccc2oc(=O)sc2c1)S(=O)(=O)c1cc(OC)ccc1OC	5.22
O=C(NC(=S)NNc1ncc(C(F)(F)F)cc1Cl)c1ccc(Cl)cc1	n
O=C(OCc1ccccn1)c1ccc(COc2ccc3ccccc3c2)o1	3
COC(=O)/C(=C\N(C)C)S/C(C#N)=C/N(C)C	n
CCCC(=O)N(c1ccc2oc(=O)sc2c1)S(=O)(=O)c1cc(OC)ccc1OC	n
COc1ccc(Br)cc1C1C(C(=O)OC2CCCC2)=C(C)NC2=C1C(=O)CC(C)(C)C2 (stereo not drawn)	n
CCCN1CN=C(NS(=O)(=O)c2ccc(C)cc2)NC1	n
COc1ccc(C2=Nn3c(COc4cc(C)ccc4Cl)nnc3SC2)cc1	n
N#Cc1c(Cl)cccc1Oc1ccc(S(=O)(=O)Nc2ccccc2C(=O)NCC2CC2)cc1	n
Cn1c2c(c(=O)n(C)c1=O)CN(Cc1ccc(F)cc1)CN2	4.31
COc1ccc(OC)c(CNc2ncc(-c3cccc(Br)c3)n2C)c1	n
CN(C)c1nc2ccccc2c(=O)s1	n
COC(=O)C1=C(C)NC2=C(C(=O)c3ccccc32)C1c1ccccc1Cl (stereo not drawn)	n
Cn1ccnc1SCC(=O)c1ccc(F)c(F)c1	n
Cn1c(=O)c2c3oc(-c4ccc([N+](=O)[O-])cc4)nc3c(=O)n(C)c2n(C)c1=O	n
O=C(c1ccc2c(c1)OCO2)N1CCN(C/C=C/c2ccccc2)CC1	n
COc1ccc([N+](=O)[O-])c(OC)c1C(=O)Nc1ccccc1C(=O)NCC1CC1	n
O=C(CCC1CCCC1)N1CCN(S(=O)(=O)c2ccc3ccccc3c2)CC1	3.14
Cc1cc(C)nc(Nc2nc3ccccc3[nH]2)n1	3.7
Cc1ccc(NS(=O)(=O)c2ccc(Cl)cc2)c([N+](=O)[O-])c1	n
